The list is not random: actives were taken first. Their share in the collection is about 4.6%.
VACV Venus inh = inhibitors of vaccinia virus (Venus reporter) | Vaccinia virus Venus reporter expression, fluorescence | Potency, µM (doses to about 36.5 µM), for the others: top-dose activity change, negative = inhibition, actives largely listed as inhibitors | hit rate 0.46% among 330,000 | AID 720580; calls by dose curve; tested in A549 cells; also: nearly all actives have a fitted effect of over 30% in size
Vaccinia mCherry = inhibitors of vaccinia virus infection (mCherry reporter signal) | Vaccinia virus mCherry reporter infection, fluorescence | hit rate 0.63% among 310,000 | Potency, µM (top dose mostly 36.5 µM), without a hit: at the highest dose activity change, negative = inhibition, hits mostly inhibitors; calls by dose curve; tested in A549 cells; also: nearly all actives have a fitted effect of over 35% in size
Lassa entry inh = inhibitors of Lassa virus binding or cell entry | Lassa virus pseudotype entry inhibition, cell reporter | Potency, µM (top dose mostly 37.9 µM), for the others: at the highest dose activity change, negative = inhibition, actives largely listed as inhibitors | hit rate 1.2% among 300,000 | AID 540256; calls by dose curve; tested in HEK293 cells; also: nearly all actives have a fitted effect of over 50% in size
HCV inh = blocks hepatitis C virus; Potency, µM (series often up to 41.8 µM), for the others: top-dose activity change, negative = inhibition, most hits filed as inhibitors; hit rate 3.4% among 340,000; Huh7.5.1 HCVcc-Cre infection, luciferase reporter, 44 h; AID 651820; active = well fitted inhibition curve with a large enough effect; inconclusive = small, poorly fitted or top-dose-only effect, or another doubt; inactive = no such curve, though single readings can be large or run the other way
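1,000 cells/well; 4 h culture; + compound; + HCVcc-Cre (~0.5 moi); 44 h; luciferase substrate, RT 15 min; read 15 sec.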
MARV entry inh = blocks Marburg virus binding to or entry into cells; AID 540276; hit rate 1.8% among 300,000; Potency, µM (titrated, usually from 37.8 µM), for the others: at the top dose activity change, negative = inhibition, hits mostly inhibitors; Marburg virus pseudotyped entry inhibition, cell reporter; calls by dose curve; tested in HEK293 cells
Active calls of the source: *; i = inactive; ? = inconclusive; . = no result given; ! = not active in a repeat; [ ] = another dose, or the depositor's remark. % is scaled to controls: 0 for no effect and ±100 for the full control effect; potency is read from the fitted curve at half-maximal effect.

SMILES	VACV Venus inh	Vaccinia mCherry	Lassa entry inh	HCV inh	MARV entry inh
CCOc1ccc(C(=O)Cn2c(=O)n3nc(CCn4nc(C)cc4C)nc3c3cc(OC)c(OC)cc32)cc1	?	3.5µM*	13%[46.1 µM]	.	.
CCOCCCNC(=S)N1CCCN(c2nc3cc(C)cc(C)c3cc2C#N)CC1	-28%	?	1%	11µM*	?
CCO[C@@H]1OC(C(=O)Nc2ccccc2)=C[C@H](c2ccc3c(c2)OCO3)[C@H]1CCCO	-2%	35%	.	0%	.
CCN(CC)CCCNC(=S)N1CCN(c2nc(-c3ccccc3)cs2)CC1	?	-23%	-15%[46.1 µM]	7.9µM*	?
O=C1Nc2ccccc2C12OCC(COc1ccc(Cl)cc1)O2 (stereo not drawn)	?	-6%	-6%	13µM*	-7%[46.1 µM]
O=C(/C=C/c1ccccc1)CCN1CCOCC1	?	10µM*	?	?	?
O=C(N/N=C/c1cc([N+](=O)[O-])ccc1O)c1cc(-c2ccccc2)nc2ccccc12	-10%	?	8.9µM*	?	2.5µM*
Cc1ccc(C(C)C)c(OCC(O)CN2CCc3ccccc3C2)c1 (stereo not drawn)	?	10µM*	?	?	?
CN[C@H]1C[C@H]2c3[nH]c4ccc(-c5ccc(OC)cc5)cc4c3CCN2C(=O)[C@H]1[C@H](C)O	13µM*	?	.	.	.
COc1ccc(-c2sc3cc4c(cc3c2C#CC2(N)CCCCC2)OCO4)cc1	?	?	.	22µM*	.
COc1cccc(CN2CCC(c3nnc(SCC4CCCO4)n3C)CC2)c1O (stereo not drawn)	-8%	-12%	.	.	.
Nc1cc2c3c(cccc3c1)C(=O)N(CCN1CCCC1)C2=O	?	?	?	10µM*	6.3µM*
CC1Cc2ccccc2N1C(=O)NC1CC(=O)N(c2ccc3c(c2)OCCO3)C1 (stereo not drawn)	20%	-20%	-7%[46.1 µM]	-5%	?
C[C@@H]1O[C@@H](O[C@H]2C[C@@H](O)[C@]3(CO)[C@@H]4C(CC[C@]3(O)C2)[C@@]2(O)CC[C@H](C3COC(=O)C3)[C@@]2(C)C[C@H]4O)[C@H](O)[C@H](O)[C@H]1O (stereo partly drawn)	1.8µM*	?	.	?	0.82µM*
CCn1c(SCC(=O)Nc2nc(-c3ccccc3)cs2)nnc1-c1ccccc1O	?	.	?	11µM*	?
CC1=NS(=O)(=O)c2cc(Cl)ccc2N1	-8%	0%	?	3%[8.37 µM]	13µM*!
Fc1ccc(-c2csc3ncnc(N4CCN(c5ccccc5)CC4)c23)cc1	-5%	-20%	?	-14%	?
COc1ccc(C2=NO[C@@H]3C(=O)N(c4ccc(C)cc4C)C(=O)[C@H]23)cc1OC	.	.	6%	0%	3%
Cc1ccc(-n2cc3c(c2-c2ccccc2Br)c(=O)n(C)c(=O)n3C)cc1N	-15%	-15%	-30%[46.1 µM]	.	2%[46.1 µM]
Cn1cc(Cl)nc1[C@@H](O)c1ccccc1	.	.	.	.	28%
COc1cccc(-c2cccc(NC(=O)C3CCN(CCCn4cccn4)CC3)c2)c1	-11%	-17%	.	.	.
COc1cc(OC)c(NC(=O)c2csc3c2CCC(C)C3)cc1Cl (stereo not drawn)	-2%	i	.	.	-15%[46.1 µM]
Cc1ccc2[nH]c(C(=O)N3CCc4c(cnc(C)c4CNC(=O)c4ccccc4F)C3)cc2c1	11%	1%	.	.	.
COc1cccc(N2CCN(C(=O)c3ccc(CS(=O)c4cccc(Cl)c4)o3)CC2)c1 (stereo not drawn)	-19%	5%	-25%[46.1 µM]	.	.
CC(=O)C1=C(C)N(Cc2ccccc2)C(=O)NC1CCc1ccccc1 (stereo not drawn)	.	.	17%[14.3 µM]	.	?
SMILES	VACV Venus inh	Vaccinia mCherry	Lassa entry inh	HCV inh	MARV entry inh
CCc1nn(-c2cc(Cl)ccc2OC)c2c1C(=O)CCC2	?	?	?	14µM*	?
CN(Cc1cnc2nc(N)nc(N)c2n1)c1ccc(C(=O)NC(CCC(=O)O)C(=O)O)cc1 (stereo not drawn)	?	11µM*	?	?	?
Cc1noc(C)c1CSc1nc2ccccc2c(=O)n1-c1ccc(F)cc1F	?	.	-19%	?	?
C[C@]12CCC3C(CC[C@]4(O)CC(O)CC[C@@]34C=O)[C@]1(O)CCC2C1=CC(=O)OC1 (stereo partly drawn)	10µM*	?	.	.	.
CCOc1ccc2nc(NC(=O)c3ccccn3)sc2c1	?	7.9µM*	?	?	?
O=C(c1cc(-c2ccc(Br)cc2)n[nH]1)N1CCN(S(=O)(=O)c2ccc(Cl)s2)CC1	-29%	?	21%[46.1 µM]	.	.
CC(C)OC(=O)[C@H](C)NC(=O)N1CCc2nc(-c3ccccc3)c3c(c2C1)CO[C@@H](C)C3	.	.	.	.	-2%[14.2 µM]
CC(C)COC(=O)N(C)c1ccc(C(O)(C(F)(F)F)C(F)(F)F)cc1	?	.	3.5µM*	?	5%
CC(C)C(=O)NC(Nc1cccc2cccnc12)C(Cl)(Cl)Cl (stereo not drawn)	-14%	-25%	11%	?	-24%
Cc1ccccc1NC(=O)C1CCN(S(=O)(=O)c2ccc3c(c2)NC(=O)C(C)S3)CC1 (stereo not drawn)	-2%	-7%	-9%[46.1 µM]	-10%	-5%[46.1 µM]
CCCCCCCCCCCCCCCC(=O)OC(CC(=O)O)C[N+](C)(C)C (stereo not drawn)	?	?	?	8%	22µM*!
Cc1c2cnn(CC(=O)N3CCN(c4ccccc4)CC3)c(=O)c2c(C)n1Cc1ccccc1Cl	-2%	-6%	15%[46.1 µM]	.	-1%[46.1 µM]
CCS(=O)(=O)N1CCN(c2ccc([N+](=O)[O-])c(N3CCOCC3)c2)CC1	-12%	-10%	9%	-9%	-7%
Cc1ccc(OCC(=O)NN=C2c3ccccc3-c3ccccc32)cc1	.	.	-11%	14µM*	?
CN(C(=O)c1cc2c(s1)-c1ccc(Cl)cc1SC2)c1cccc(C(F)(F)F)c1	11%	45%	-23%[46.1 µM]	.	0%[46.1 µM]
COc1ccc(Cl)cc1C(=O)Nc1ccc(NC(C)=O)cc1	-13%	-20%	-20%	?	2%[46.1 µM]
CC(C)C(=O)NC(c1ccc(N(C)C)cc1)c1ccc2cccnc2c1O (stereo not drawn)	?	4µM*	.	.	.
C=CCNc1nnc(S[C@@H]2CC(=O)N(c3ccc(OC)cc3)C2=O)s1	.	.	.	.	-8%
O=C(NC1CCCCC1)C(c1ccncc1)N(Cc1ccccc1)C(=O)c1ccc(-c2ccccc2)[nH]1 (stereo not drawn)	.	.	?	13µM*	?
Cc1ccccc1-n1nc(C)c2cc(C(=O)N3CCOCC3)sc21	.	.	-4%	6%	2%
CCOc1cc(CNCCN2CCOCC2)ccc1OCc1ccccc1Cl	-8%	-17%	?	2.8µM*	?
CC1CC(C)CN(S(=O)(=O)c2ccc(C(=O)N3CCN(c4ccccc4)CC3)cc2)C1 (stereo not drawn)	0%	-14%	?	10µM*	?
CC(N)Cc1c[nH]c2ccc(OCc3cccs3)cc12 (stereo not drawn)	-12%	-28%	7%	?	21µM*
Cc1noc(C)c1COC(=O)c1cccc(S(=O)(=O)N2CCCCCC2)c1	?	?	?	2.2µM*	8.9µM*
Cc1cc(N/C=C/C(=O)c2ccccc2)ccc1Br	.	.	.	-3%	.
O=C(COC(=O)c1ccc([N+](=O)[O-])o1)Nc1nc2ccccc2s1	-20%	-19%	17%	10µM*	6%[46.1 µM]
Cc1cc([N+](=O)[O-])ccc1NC(=O)c1cccc(NC(=O)C(C)C)c1	-18%	-27%	.	11µM*	.
CCc1nc2ccccc2c(C(=O)OCC(=O)Nc2ccc(S(=O)(=O)N3CCOCC3)cc2)c1C	?	?	?	11µM*	?

Screening data (PubChem BioAssay)
